Measurements reported in PubChem BioAssay (Tox21).
Active and inactive are the calls of the source. Calls follow the shape of the dose curve; as a rule, active = well fitted curve in the direction sought with a large enough effect in the repeat runs; inconclusive = weak or mixed curves; inactive = flat fitted curve, though single readings scatter.

Assay: qHTS assay to test for compound auto fluorescence at 535 nm (green) in HEK293 cells (AID 720680)
Details: green autofluorescence 485/535 nm; series mostly up to 91.3 µM; fluorescence, % of fluorescein: at the top concentration
Description: U.S. Tox21 Program National Center for Advancing Translational Sciences [NCATS] NIH Chemical Genomics Center [NCGC] U.S. Environmental Protection Agency [EPA] National Institutes of Environmental Health Sciences [NIEHS] National Toxicology Program [NTP] U.S. Food and Drug Administration [FDA] Tox21 Assay Overview: Compound auto fluorescence often interferes with screening of the compound library against various biological targets and signaling pathways. Some of these compounds may have fluorophoric properties. Such properties may interfere with the assay outputs resulting in false positives and/or negatives. To decrease such complications and ensure the compound activities are relevant in terms of biological response, the Tox21 10K compound library was screened for auto fluorescence. From the fluorophores used as reporter signals in our screening assays, the auto fluorescence equivalencies of compounds against three fluorophores have been evaluated: Triamterene, Fluorescein and Rose Bengal sodium for blue, green and red fluorescence, respectively. The fluorescence intensities were measured using Excitation/Emission wavelengths at 405/460nm, 485/535nm and 540/590nm for blue, green and red labels, respectively. This assay includes the green fluorescence data.
Tox21 Assay Protocol Summary: 2,000 HEK293 cells in 5 uL of culture medium containing 10% dialyzed FBS per well were dispensed into black wall/clear bottom 1536-well plates using a Multidrop Combi Dispenser (Thermo Scientific). The assay plates were incubated for 4-5 hr at 37C to allow cell attachment to the well bottom, followed by the transfer of 23 nL compound or DMSO vehicle by a pintool work station (Kalypsys, San Diego, CA). After the assay plates were incubated overnight at 37C and 5% CO2, fluorescence intensities in the assay plates were measured by an Envision (PerkinElmer, Shelton, CT) plate reader using three labels for measuring blue, green and red fluorescence at […] 460, 535 and 590nm respectively.
% is scaled to controls: 0 for no effect and ±100 for the full control effect.

Row | SMILES | fluorescence, % of fluorescein | outcome
1 | CC(C)c1cccc(O)c1 | -0.205% [at 95.7 µM] (inactive) | –
2 | CO | – | inactive
3 | CC(C)CCCC(C)CCCC(C)CCCCC(C)CCCC(C)CCCC(C)C (stereo not given) | 0.0105% [at 46 µM] (inactive) | –
4 | CCCCCCCCCCCCI | 0.0269% (inactive) | –
5 | Cc1nccn1CC1CCc2c(c3ccccc3n2C)C1=O (stereo not given) | – | inactive
6 | C=C(C)[C@H]1CC=C(C)CC1 | 0.0058% (inactive) | –
7 | CCCC=O | 0.0181% (inactive) | –
8 | COc1ccc(NC(C)=O)cc1 | -0.0771% [at 95.7 µM] (inactive) | –
9 | NC(=O)c1ncn([C@@H]2O[C@H](CO)[C@@H](O)[C@H]2O)c1O | 0.0808% [at 46 µM] (inactive) | –
10 | C1C2OC2C2C1C1CC2C2OC12 (stereo not given) | -0.0841% (inactive) | –
11 | N[C@@H](CS)C(=O)O | 0.126% [at 95.7 µM] (inactive) | –
12 | O=[N+]([O-])c1ccc(Oc2ccc([N+](=O)[O-])cc2)cc1 | 0.0198% [at 95.7 µM] (inactive) | –
13 | CCCCCOC(=O)Nc1nc(=O)n([C@@H]2O[C@H](C)[C@@H](O)[C@H]2O)cc1F | -0.0344% [at 46 µM] (inactive) | –
14 | O=C(O)c1cccc(C(=O)O)n1 | 0.0064% (inactive) | –
15 | CC(C)(O)c1ccccc1 | -0.135% (inactive) | –
16 | CCCC(=O)O[C@]1(C(=O)CCl)[C@@H](C)C[C@H]2[C@@H]3CCC4=CC(=O)C=C[C@]4(C)[C@@]3(F)C(=O)C[C@@]21C | 0.0507% [at 46 µM] (inactive) | –
17 | NC(=O)CCCCC1CCSS1 (stereo not given) | 0.0265% [at 46 µM] (inactive) | –
18 | CCOC(=O)[C@H](CCc1ccccc1)N[C@@H](C)C(=O)N1CCC[C@H]1C(=O)O | 0.0554% [at 46 µM] (inactive) | –
19 | C=CCOCC(O)CS(=O)(=O)O (stereo not given) | -0.0273% [at 95.7 µM] (inactive) | –
20 | CCCCCCCCN(C)CCCCCCCC | -0.0817% [at 95.7 µM] (inactive) | –

Row | SMILES | fluorescence, % of fluorescein | outcome
21 | OCC(O)[C@@H](O)[C@H](O)[C@H](O)CO[C@H]1O[C@H](CO)[C@@H](O)[C@H](O)[C@H]1O (stereo not given in full) | -0.11% (inactive) | –
22 | CN(C)C(=O)Nc1ccccc1 | -0.137% (inactive) | –
23 | CCN1CCN(c2cc3c(cc2F)c(=O)c(C(=O)O)cn3C2CC2)CC1 | -0.002% [at 46 µM] (inactive) | –
24 | CN(C)CCOC(c1ccc(Cl)cc1)c1ccccn1 (stereo not given) | -0.0031% [at 46 µM] (inactive) | –
25 | FC(F)(F)C(F)(F)C(F)(F)C(F)(F)C(F)(F)C(F)(F)C(F)(F)C(F)(F)C(F)(F)C(F)(F)F | 0.0789% [at 9.17 µM] (inactive) | –
26 | CC(C)CCCCCCN | -0.12% (inactive) | –
27 | CC(C)(O)C(=O)c1ccc(OCCO)cc1 | -0.0065% (inactive) | –
28 | COCCOC(=O)CC#N | -0.0427% (inactive) | –
29 | CCC(=O)Nc1cccc(N)c1 | -0.0842% (inactive) | –
30 | COc1cccc(Br)c1 | 0.0878% (inactive) | –
31 | Nc1cc(N)cc(C(=O)O)c1 | 1.61% (inactive) | –
32 | C#CC(O)CCCCC (stereo not given) | -0.043% (inactive) | –
33 | CCN(CC)C(=O)c1ccc(O)c(OC)c1 | – | inactive
34 | C/C=C1\C(=O)C[C@H]2[C@@H]3CCC4=CC(=O)CC[C@]4(C)[C@H]3CC[C@]12C | 0.0218% [at 46 µM] (inactive) | –
35 | CCCCCC[C@@H](CCC)C(=O)O | 0.0218% [at 46 µM] (inactive) | –
36 | NS(=O)(=O)c1cc(C2(O)NC(=O)c3ccccc32)ccc1Cl (stereo not given) | 0.0145% [at 18.6 µM] (inactive) | –
37 | CC(C)(C)N(CCO)CCO | -0.133% [at 95.7 µM] (inactive) | –
38 | CC(C)c1ccc2oc3nc(N)c(C(=O)O)cc3c(=O)c2c1 | 0.0347% [at 46 µM] (inactive) | –
39 | N#CCN(CC#N)CCN(CC#N)CC#N | -0.0687% (inactive) | –
40 | CC(C)COC(=O)c1ccccc1O | 0.0464% (inactive) | –
